From PubChem BioAssay (Tox21)
Results filed as inconclusive are left out. A call without a number means that no potency is given here. Activity calls are given as the source filed them. The call rests on the fitted dose curve; in most records, active means well fitted activation curve with a large enough effect in the repeat runs; inconclusive means weak or mixed curves, or effect the other way; inactive means no such curve, though single readings can be large or run the other way.

Assay: qHTS assay to identify small molecule agonists of the retinoic acid receptor (RAR) signaling pathway (AID 1159553)
Conditions: C3RL4 RARE luciferase reporter, agonist, 6 h; series mostly up to 73.3 µM
Text: National Center for Advancing Translational Sciences [NCATS] NIH Chemical Genomics Center [NCGC] U.S. Environmental Protection Agency [EPA] National Institutes of Environmental Health Sciences [NIEHS] National Toxicology Program [NTP] Assay overview: All-trans Retinoic acid (atRA) is the potent natural metabolite of retinol and plays an important role in normal embryonic development and maintenance of cellular phenotype in adult animals. atRA is the activating ligand for the retinoic acid receptors (RARs) which form heterodimers with retinoid X receptors (RXRs) on the retinoic acid response element (RARE). Through activation of the RAR/RXRs nuclear receptors, atRA regulates the transcription of a large number of protein-coding genes and regulatory RNAs. Intracellular levels of atRA are controlled by the retinol signaling pathway (RSP) that regulates the biosynthesis and catabolism of atRA to maintain physiological levels. Chemicals that interfere with the RSP can cause abnormal intracellular levels of atRA and therefore are potential developmental toxicants. To assess compounds for the potential adverse effect on embryonic development through interfering with retinol signaling, a cell-based RARE luciferase reporter gene assay was used. C3RL4 cell line (OARSA/CFSAN/FDA, Laurel, MD) was used to screen Tox21 10K compound library for identifying activators of the RSP.
Assay Protocol Summary: C3RL4 cells were seeded at 1,000/well in 5 uL of assay medium into white solid 1,536-well tissue culture plates (Greiner Bio-One North America Inc. Monroe, NC) using a Multidrop Combi (Thermo Scientific, Waltham, MA) dispenser. After incubation at 37 C and 5% CO2 for an overnight, 23 nL of compounds dissolved in DMSO, positive control or DMSO only were transferred by a Pintool station (Kalypsys, San Diego, CA). After 6 hr incubation at 37 C and 5% CO2, 5 uL of Amplite Luciferase reagent (AAT Bioquest Inc. Sunnyvale, CA) was added to each assay plate using a Flying Reagent Dispenser (FRD) (Aurora Discovery, San Diego, CA). Luminescence was quantified on a ViewLux plate reader (PerkinElmer, Waltham, MA) after 30 min incubation at room temperature.

Structure (SMILES) | Potency | activation
CC(C)(O)C(=O)c1ccccc1 | inactive | –
Nc1nc2c(ncn2COC(CO)CO)c(=O)[nH]1 | inactive | –
CC(=O)OCC(=O)[C@@]1(O)CCC2C3CCC4=CC(=O)CC[C@]4(C)C3[C@@H](O)C[C@@]21C (stereo not given in full) | inactive | –
CN1C(=O)N(C)C(O)C1O (stereo not given) | inactive | –
C=COCC1CCC(CO)CC1 (stereo not given) | inactive | –
CC1(C)C(O)C(C)(C)C1O (stereo not given) | inactive | –
COc1cc(C(=O)N2CCCCCCC2)cc(OC)c1OC | inactive | –
CC1(C)CO[C@@H](CC(=O)O)CN1 | inactive | –
N#Cc1ccc(C2CCCc3cncn32)cc1 (stereo not given) | inactive | –
CCN(CC)CCNC(=O)c1cc(S(C)(=O)=O)ccc1OC | inactive | –
Nc1c[n+](N2CCOCC2)no1 | inactive | –
Cn1c(N)c(N=O)c(=O)n(C)c1=O | inactive | –
O=[N+]([O-])c1ccc(F)cc1F | inactive | –
NC(=O)c1ccc([N+](=O)[O-])cc1 | inactive | –
Cc1cnc(NS(=O)(=O)c2ccc(N)cc2)nc1 | inactive | –
CC[N+](C)(C)c1cccc(O)c1 | inactive | –
COC(=O)c1cc(C(=O)OC)cc(S(=O)(=O)O)c1 | inactive | –
CN1N=C(C(N)=O)CCC1=O | inactive | –
COc1ccc2c(c1)CCCC2=O | inactive | –
C[C@@H]1CCN(C(=O)[C@H](CCCN=C(N)N)NS(=O)(=O)c2cccc3c2NC[C@H](C)C3)[C@@H](C(=O)O)C1 | inactive | –

Structure (SMILES) | Potency | activation
C[C@H](NC(CCc1ccccc1)C(=O)O)C(=O)N1CCC[C@H]1C(=O)O (stereo not given in full) | inactive | –
CC/C=C\CC/C=C/C(OCC)OCC | inactive | –
CCOC(=O)[C@H](CCc1ccccc1)N[C@@H](C)C(=O)N1[C@H](C(=O)O)C[C@@H]2CCC[C@@H]21 | inactive | –
CN1CCCC1 | inactive | –
CC(C(=O)O)c1ccc(CC2CCCC2=O)cc1 (stereo not given) | inactive | –
CCC(C)C1CCCCC1=O (stereo not given) | inactive | –
Cc1cc2c(cc1S(N)(=O)=O)S(=O)(=O)CCC2 | inactive | –
O=C(O)CN(CCOCCOCCN(CC(=O)O)CC(=O)O)CC(=O)O | – | 2.01% [at 0.756 µM] (inactive)
CC/C=C\CCOC(C)=O | inactive | –
NC(=O)COCCN1CCN(C(c2ccccc2)c2ccc(Cl)cc2)CC1 (stereo not given) | inactive | –
O=C1CC2CC1C1CCCC21 (stereo not given) | inactive | –
Cc1[nH]c(=O)c(C#N)cc1-c1ccc2nccn2c1 | inactive | –
CC(=O)Nc1c(I)cc(I)c(C(=O)O)c1I | inactive | –
N[C@@H](C(=O)N[C@@H]1C(=O)N2C(C(=O)O)=C(Cl)CS[C@H]12)c1ccccc1 | – | 0.152% [at 8.36 µM] (inactive)
CC(=O)c1ccccc1O | inactive | –
CCCC(=O)O[C@]1(C(=O)CO)CC[C@H]2[C@@H]3CCC4=CC(=O)CC[C@]4(C)[C@H]3[C@@H](O)C[C@@]21C | inactive | –
Nc1cc(=O)[nH]c(N)n1 | inactive | –
CS(=O)(=O)O | inactive | –
COCCc1ccc(OCC(O)CNC(C)C)cc1 (stereo not given) | inactive | –
O=S(O)CO | inactive | –
